Laboratory results: PubChem BioAssay (NCATS)
Records with an inconclusive call do not appear. The source made the active and inactive calls. Unless noted, calls come from the whole dose curve; as a rule, active = well fitted curve in the direction sought with a large enough effect; inconclusive = small, poorly fitted or top-dose-only effect, or another doubt; inactive = no such curve, though single readings can be large; an effect the other way counts as inactive or inconclusive.

How the values were obtained:
[1] = Validation screen for inhibitors of Lassa infection (AID 463096; calls by dose curve); conditions: Lassa virus infection, cell-based; series mostly up to 46.1 µM
[2] = biological target: ATP-dependent DNA helicase Q1 (Homo sapiens) (UniProt P46063); test: qHTS Validation Assay for Inhibitors of RecQ-Like Dna Helicase 1 (RECQ1) (AID 2353); conditions: recombinant RECQ1 helicase DNA unwinding assay; series mostly up to 25.6 µM
Outline: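 50 nM RECQ1T1 preincubated 15 min with compound in Tris pH 8.0 buffer with MgCl2, DTT, Tween-20 and 2.5 ug/ml poly(dI-dC); started with 200 nM TAMRA/BHQ-2 forked duplex and 2 mM ATP. Unwinding read as fluorescence (525/598 nm), two reads 2 h apart.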

[3] = biological target: RecQ-like DNA helicase BLM (Homo sapiens) (UniProt P54132); test: qHTS Validation Assay for Inhibitors of Bloom's syndrome helicase (BLM) (AID 2364); conditions: BLM helicase DNA unwinding, fluorescence, in vitro; series mostly up to 57.1 µM
Outline: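 50 nM BLM preincubated 15 min at room temperature with compound in pH 8.0 Tris buffer containing 2.5 ug/ml poly(dI-dC); started with 200 nM TAMRA/BHQ-2 forked duplex and 2 mM ATP (final). Unwinding read as TAMRA fluorescence increase, two reads 2 h apart.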

[4] = Cytometric Cell-Based qHTS for Inhibitors of the mTORC1 Signaling Pathway in MEF (Tsc2-/-, p53-/-) Cells (AID 2660); conditions: mTORC1 pathway cytometry; series mostly up to 38.3 µM;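 note: percent of cells above a phospho-rpS6 to PI ratio cutoff in each well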
Outline: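 Percent of cells positive for normalized phospho-S6 staining is reported, with the cutoff set from rapamycin (7.5 nM) versus DMSO wells. Tsc2-/-, p53-/- MEFs received compound for 24 hrs.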

[5] = High Content Imaging Cell-Based qHTS for Inhibitors of the mTORC1 Signaling Pathway in MEF (Tsc2-/-, p53-/-) Cells (AID 2666); conditions: at 38.3 µM (top of the series);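 note: percent of cells scored positive for phospho-rpS6 Ser235/236 immunostaining by imaging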
Outline: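 Phospho-rpS6 (Ser235/236) immunofluorescence, normalized and scored as % positive cells using rapamycin and DMSO controls, was read in empty-vector Tsc2-/-, p53-/- MEFs after 24 h compound exposure at 37 C; propidium iodide counted cells.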

[6] = Cytometry Cell-Based qHTS for Inhibitors of the mTORC1 Signaling Pathway in MEF cells (AID 2668); conditions: mTORC1 pathway readout; series mostly up to 38.3 µM;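 note: Tsc2-/- p53-/- mouse embryonic fibroblasts stably re-expressing wild-type Tsc2; percent cells positive for phospho-rpS6 Ser235/236 relative to propidium iodide stain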
Outline: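 Pathway inhibition in WT Tsc2-rescued Tsc2-/-, p53-/- MEFs is measured as the Alexa-488 phospho-rpS6 to propidium iodide intensity ratio after 24 hrs of compound at 37 degree Celsius. PI-stained cell number gives viability.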

[7] = Validation screen for small molecules that induce DNA re-replication in MCF 10A normal breast cells (AID 463097); conditions: MCF 10A cells, DNA re-replication phenotype imaging; series mostly up to 46.1 µM; note: nearly all actives have a fitted effect of over 60% in size
Outline: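 DNA re-replication was detected as a rise in nuclei with elevated Hoechst fluorescence after a 48 hr compound exposure of MCF 10A cells at 37 C.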

[8] = biological target: Ubiquitin carboxyl-terminal hydrolase 2 (Homo sapiens) (UniProt O75604); test: qHTS Validation Assay for Inhibitors of Ubiquitin-specific Protease USP2a Using CHOP2 as the Reporter (AID 463106); conditions: USP2a cleavage of CHOP2 reporter, enzymatic; series mostly up to 38.3 µM
Outline: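 USP2 core (10 nM final) was preincubated with compound 30 min at RT in pH 8.0 Tris/CaCl2/beta-ME/CHAPS buffer. Ub-CHOP2 and reporter substrate (25 nM final each) were then added, with fluorescence (Ex 485/Em 531) read after 60 min. Data were normalized to NEM full inhibition and fitted to concentration-response curves.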

[9] = biological target: DNA polymerase III PolC-type (Bacillus subtilis (strain 168)) (UniProt P13267); test: qHTS Validation Assay for the Inhibitors of DNA Replication in Gram-Positive Bacteria (AID 485295); conditions: Gram-positive bacterial DNA replication assay; series mostly up to 57.1 µM;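 note: reconstituted holoenzyme with PolC plus beta clamp SSB and primase; PicoGreen fluorescence of double-stranded DNA made on primed circular M13 template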
Outline: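 Primed replication of single-stranded M13Gori by a four-protein B. subtilis holoenzyme is measured at room temperature. Double-stranded product is quantified by PicoGreen fluorescence after an EDTA stop; inhibition is scaled between DMSO and EDTA controls.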

[10] = biological target: Tumor susceptibility gene 101 protein (Homo sapiens) (UniProt Q99816); test: qHTS Validation Assay for Iinhibitors of HIV-1 Budding by Blocking the Interaction of PTAP/TSG101 (AID 485342; calls by dose curve); conditions: TSG101-PTAP binding, fluorescence polarization, 4-point titration; series mostly up to 115 µM
Outline: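 Fluorescence anisotropy measured PTAP-Tsg101 interaction. Final concentrations were 10 uM protein domain and 50 nM labeled peptide, equilibrated 20 min at room temperature.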

[11] = qHTS Validation Assay to Find Inhibitors of Chronic Active B-Cell Receptor Signaling (AID 485345; active = well fitted curve in the direction sought with a large enough effect in the main read-out, with a control signal flat, not every such curve was filed as active); conditions: ABC-DLBCL cells, chronic BCR signaling reporter, CBG luciferase; series mostly up to 46.1 µM
Outline: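 TMD8 ABC-DLBCL cells stably carrying doxycycline-inducible IkappaBalpha–green luciferase fusion plus unfused red luciferase; compounds 46 uM to 3 nM, 4 h at 37C with doxycycline. Corrected green/red luminescence ratio normalized to 10 uM MG-132 and basal cell wells; curves fitted.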

[12] = biological target: ATP-dependent 6-phosphofructokinase (Trypanosoma brucei brucei) (UniProt O15648); test: qHTS Validation Assay to Find Inhibitors of T. brucei phosphofructokinase (AID 485368); conditions: T. brucei PFK enzyme assay, qHTS 7-point titration; series mostly up to 57.5 µM
Outline: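 Activity was normalized between 1x (1.25 nM) PFK wells as no inhibition and enzyme-free wells as full inhibition, from luminescence after ADP-Glo detection of ADP made from 0.5 mM F6P and 0.1 mM ATP over 45 min.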

[13] = Quantitative high throughput screen for delayed death inhibitors of the malarial parasite plastid, 96 hour incubation (AID 488745); conditions: Plasmodium falciparum growth; series mostly up to 28.7 µM;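 note: luciferase-expressing P. falciparum in erythrocytes at 2% hematocrit and 0.1% parasitemia; nearly all actives have a fitted effect of over 70% in size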
Outline: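 Growth of reporter-bearing P. falciparum in red cells is measured after 96 h with compound, covering two erythrocytic cycles. Luminescence from the integrated luciferase serves as the growth signal.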

[14] = Quantitative high throughput screen for delayed death inhibitors of the malarial parasite plastid, 48 hour incubation (AID 488752); conditions: Plasmodium falciparum growth; series mostly up to 28.7 µM; note: nearly all actives have a fitted effect of over 65% in size
Outline: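 One parasite generation (48 h, 37 C, 5% CO2) of luciferase-reporter P. falciparum in erythrocytes is run with test compound; decreased luminescence indicates inhibited growth.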

[15] = biological target: Thioredoxin reductase 1, cytoplasmic (Rattus norvegicus) (UniProt O89049); test: qHTS Assay for Substrates of Mammalian Selenoprotein Thioredoxin Reductase 1 (TrxR1) (AID 488772); conditions: purified TrxR1, NADPH consumption substrate assay; series mostly up to 57.1 µM;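 note: NADPH fluorescence in the first read after selenite addition and not the 8 min delta; a drop in NADPH fluorescence below the no-compound background marks a TrxR1 substrate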
Outline: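 Quantitative HTS in Tris-HCl buffer at pH 7.5 with EDTA and Tween-20, using rat TrxR1, 400 uM NADPH and 400 uM selenite (final). A fall in initial NADPH fluorescence relative to background marked substrate behaviour.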

[16] = biological target: Thioredoxin reductase 1, cytoplasmic (Rattus norvegicus) (UniProt O89049); test: qHTS Assay for Inhibitors of Mammalian Selenoprotein Thioredoxin Reductase 1 (TrxR1) (AID 488773); conditions: purified TrxR1 enzyme activity; series mostly up to 57.1 µM;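 note: drop in NADPH fluorescence over an 8 min run after selenite addition; nearly all actives have a fitted effect of over 40% in size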
Outline: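 Steps: enzyme (90 nM) plus NADPH (400 uM final), 5 min at ~22 deg C; compound added, 15 min; selenite (400 uM final) added; fluorescence followed for 8 min. Concentration-response curves derived from the normalized delta values.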

[17] = biological target: Flap endonuclease 1 (Homo sapiens) (UniProt P39748); test: qHTS Validation Assay for the Inhibitors of Human Flap endonuclease 1 (FEN1) (AID 488816); conditions: FEN1 nuclease activity, fluorogenic DNA substrate; series mostly up to 57.1 µM
Outline: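 Human FEN1 (10 nM) preincubated 15 min at room temperature with compounds, then flap DNA substrate added at 50 nM final. Fluorescence read at 0 and 15 min; concentration-response fitted with four-parameter Hill equation.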

[18] = biological target: M-phase phosphoprotein 8 (Homo sapiens) (UniProt Q99549); test: qHTS Validation Assay for Inhibitors for MPP8 Chromodomain Interactions with Methylated Histone Tails (AID 488949); conditions: AlphaScreen MPP8 binding to H3K9me3 peptide; series mostly up to 114 µM;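 note: AlphaScreen signal from MPP8 chromodomain bound to biotinylated H3K9me3 peptide; top concentration of the series differs between compounds; nearly all actives have a fitted effect of over 55% in size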
Outline: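 Disruption of the preformed MPP8–trimethyl-H3K9 peptide complex (both 50 nM, 30 min, RT) is measured after 30 min compound exposure, using AlphaScreen proximity beads; aurintricarboxylic acid titration serves as plate control.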

[19] = biological target: Chromobox protein homolog 1 (Homo sapiens) (UniProt P83916); test: qHTS Validation Assay for Inhibitors of HP1-beta Chromodomain Interactions with Methylated Histone Tails (AID 488953); conditions: HP1-beta chromodomain / methylated histone peptide binding assay; series mostly up to 114 µM;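 note: loss of AlphaScreen luminescence from HP1-beta binding biotinylated H3K9me3 peptide; nearly all actives have a fitted effect of over 50% in size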
Outline: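 Measured as loss of AlphaScreen luminescence from streptavidin donor and nickel acceptor beads (10 ug/mL final) bridging HP1-beta and biotin-H3(1-18)K9me3, each 50 nM. Compounds met the preassembled complex for 30 min at RT.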

[20] = biological target: Methanococcus maripaludis chaperonin (MmCpn) (UniProt Q6LX38); test: High-Throughput Screening for Modulators of Cytosolic Chaperonin Activity: MmCpn Primary Screen (AID 488978); conditions: Purified MmCpn ATPase activity, ADP HTRF detection, 10 min; series mostly up to 76.9 µM;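 note: 50 nM MmCpn enzyme hydrolysing 30 µM ATP at 37 °C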
Outline: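 Measures ATPase turnover of the M. maripaludis chaperonin (50 nM final) against 30 uM ATP over 10 min at 37C, with compound added 5 min beforehand at room temperature. ADP is quantified by HTRF immunodetection.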

Measured: Potency

Chain of Tumor susceptibility gene 101 protein (Homo sapiens) (Q99816 whole entry, looked up, the tested form may be a part): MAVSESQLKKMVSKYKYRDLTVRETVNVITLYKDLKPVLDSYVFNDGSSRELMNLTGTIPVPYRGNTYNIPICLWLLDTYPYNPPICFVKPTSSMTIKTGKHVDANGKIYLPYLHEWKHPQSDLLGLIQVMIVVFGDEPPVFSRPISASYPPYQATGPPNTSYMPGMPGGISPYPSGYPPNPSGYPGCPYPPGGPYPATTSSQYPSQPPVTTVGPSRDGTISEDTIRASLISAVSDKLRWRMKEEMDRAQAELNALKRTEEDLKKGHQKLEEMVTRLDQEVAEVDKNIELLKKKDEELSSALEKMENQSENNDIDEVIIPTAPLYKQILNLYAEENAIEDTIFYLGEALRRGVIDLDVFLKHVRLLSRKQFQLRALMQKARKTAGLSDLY
Chain of M-phase phosphoprotein 8 (Homo sapiens) (Q99549 whole entry, looked up): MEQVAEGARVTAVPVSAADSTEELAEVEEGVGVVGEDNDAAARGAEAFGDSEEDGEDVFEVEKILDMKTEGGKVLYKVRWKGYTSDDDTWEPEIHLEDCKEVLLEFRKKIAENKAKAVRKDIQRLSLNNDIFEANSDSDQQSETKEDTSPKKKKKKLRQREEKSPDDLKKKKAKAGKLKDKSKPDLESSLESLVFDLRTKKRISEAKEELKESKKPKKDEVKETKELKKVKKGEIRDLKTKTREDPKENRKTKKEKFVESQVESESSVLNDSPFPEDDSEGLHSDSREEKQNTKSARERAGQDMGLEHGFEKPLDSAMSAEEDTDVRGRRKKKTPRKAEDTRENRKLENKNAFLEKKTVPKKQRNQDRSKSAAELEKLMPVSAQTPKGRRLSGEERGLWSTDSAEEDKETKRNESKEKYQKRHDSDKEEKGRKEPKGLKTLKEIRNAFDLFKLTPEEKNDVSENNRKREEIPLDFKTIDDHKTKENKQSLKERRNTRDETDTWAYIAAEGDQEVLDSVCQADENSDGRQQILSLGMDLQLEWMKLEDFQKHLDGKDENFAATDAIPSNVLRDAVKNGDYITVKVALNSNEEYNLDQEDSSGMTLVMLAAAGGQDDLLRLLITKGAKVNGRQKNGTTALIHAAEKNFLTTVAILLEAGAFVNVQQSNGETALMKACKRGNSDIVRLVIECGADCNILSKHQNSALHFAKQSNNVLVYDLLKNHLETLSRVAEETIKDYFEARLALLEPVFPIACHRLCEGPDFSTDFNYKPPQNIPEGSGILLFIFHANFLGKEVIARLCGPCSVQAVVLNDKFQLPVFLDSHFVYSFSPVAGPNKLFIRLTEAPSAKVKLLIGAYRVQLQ
Chain of ATP-dependent 6-phosphofructokinase (Trypanosoma brucei brucei) (O15648 whole entry, looked up): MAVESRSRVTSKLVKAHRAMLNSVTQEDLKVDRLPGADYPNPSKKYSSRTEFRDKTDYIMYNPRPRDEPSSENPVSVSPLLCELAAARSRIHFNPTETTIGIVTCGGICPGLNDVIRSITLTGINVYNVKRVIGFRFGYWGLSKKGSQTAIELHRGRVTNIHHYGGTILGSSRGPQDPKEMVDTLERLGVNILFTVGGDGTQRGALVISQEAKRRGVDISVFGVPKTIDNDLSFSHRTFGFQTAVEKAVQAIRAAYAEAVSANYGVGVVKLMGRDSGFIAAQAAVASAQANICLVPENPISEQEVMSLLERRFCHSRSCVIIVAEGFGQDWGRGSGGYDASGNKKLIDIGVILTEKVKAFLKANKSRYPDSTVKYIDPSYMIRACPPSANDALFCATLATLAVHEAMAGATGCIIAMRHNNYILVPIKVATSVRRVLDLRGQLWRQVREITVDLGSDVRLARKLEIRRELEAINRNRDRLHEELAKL
Chain of Flap endonuclease 1 (Homo sapiens) (P39748 whole entry, looked up): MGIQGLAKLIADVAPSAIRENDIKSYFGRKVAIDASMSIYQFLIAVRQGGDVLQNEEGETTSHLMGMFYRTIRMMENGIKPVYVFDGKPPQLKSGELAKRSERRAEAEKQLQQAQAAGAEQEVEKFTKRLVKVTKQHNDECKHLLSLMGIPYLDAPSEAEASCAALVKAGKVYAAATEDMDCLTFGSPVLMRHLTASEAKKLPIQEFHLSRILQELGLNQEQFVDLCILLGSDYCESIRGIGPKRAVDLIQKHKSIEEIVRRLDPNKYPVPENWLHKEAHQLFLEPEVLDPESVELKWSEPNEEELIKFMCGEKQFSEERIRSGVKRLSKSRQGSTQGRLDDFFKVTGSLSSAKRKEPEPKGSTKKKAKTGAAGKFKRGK
Chain of Thioredoxin reductase 1, cytoplasmic (Rattus norvegicus) (O89049 whole entry, looked up): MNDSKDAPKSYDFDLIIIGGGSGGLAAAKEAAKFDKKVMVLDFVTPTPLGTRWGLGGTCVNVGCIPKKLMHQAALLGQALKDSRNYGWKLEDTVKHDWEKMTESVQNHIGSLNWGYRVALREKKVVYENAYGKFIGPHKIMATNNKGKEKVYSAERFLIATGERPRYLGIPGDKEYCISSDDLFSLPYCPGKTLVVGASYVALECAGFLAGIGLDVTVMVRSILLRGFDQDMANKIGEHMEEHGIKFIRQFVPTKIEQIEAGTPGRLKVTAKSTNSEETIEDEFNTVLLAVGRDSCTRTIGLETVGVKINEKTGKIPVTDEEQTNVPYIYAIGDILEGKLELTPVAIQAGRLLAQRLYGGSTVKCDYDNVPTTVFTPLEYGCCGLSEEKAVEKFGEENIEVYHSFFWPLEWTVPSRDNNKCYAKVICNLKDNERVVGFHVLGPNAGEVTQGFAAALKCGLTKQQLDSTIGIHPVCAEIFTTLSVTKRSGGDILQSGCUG
Chain of Chromobox protein homolog 1 (Homo sapiens) (P83916 whole entry, looked up): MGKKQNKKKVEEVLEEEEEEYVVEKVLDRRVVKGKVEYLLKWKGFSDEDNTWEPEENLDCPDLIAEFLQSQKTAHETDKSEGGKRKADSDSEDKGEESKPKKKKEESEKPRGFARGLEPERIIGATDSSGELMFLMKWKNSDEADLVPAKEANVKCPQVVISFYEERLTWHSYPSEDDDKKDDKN
Chain of ATP-dependent DNA helicase Q1 (Homo sapiens) (P46063 whole entry, looked up): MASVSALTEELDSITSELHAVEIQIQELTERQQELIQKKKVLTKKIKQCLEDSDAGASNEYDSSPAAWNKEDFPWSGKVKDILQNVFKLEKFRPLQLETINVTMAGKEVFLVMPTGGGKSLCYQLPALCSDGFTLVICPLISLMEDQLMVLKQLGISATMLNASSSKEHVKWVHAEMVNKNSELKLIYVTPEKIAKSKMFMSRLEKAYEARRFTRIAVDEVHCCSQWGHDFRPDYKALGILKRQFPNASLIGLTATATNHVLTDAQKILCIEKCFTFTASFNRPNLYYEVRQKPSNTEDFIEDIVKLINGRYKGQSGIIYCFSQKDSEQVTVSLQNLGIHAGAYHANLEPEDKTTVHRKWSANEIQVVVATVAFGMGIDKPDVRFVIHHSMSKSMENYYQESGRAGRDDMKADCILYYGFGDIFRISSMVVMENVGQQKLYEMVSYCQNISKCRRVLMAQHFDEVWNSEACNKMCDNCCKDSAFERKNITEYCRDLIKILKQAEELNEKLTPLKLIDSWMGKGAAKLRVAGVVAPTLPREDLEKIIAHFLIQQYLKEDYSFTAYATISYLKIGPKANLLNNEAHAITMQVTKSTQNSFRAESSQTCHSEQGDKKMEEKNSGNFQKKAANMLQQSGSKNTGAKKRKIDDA
Chain of DNA polymerase III PolC-type (Bacillus subtilis (strain 168)) (P13267 whole entry, looked up): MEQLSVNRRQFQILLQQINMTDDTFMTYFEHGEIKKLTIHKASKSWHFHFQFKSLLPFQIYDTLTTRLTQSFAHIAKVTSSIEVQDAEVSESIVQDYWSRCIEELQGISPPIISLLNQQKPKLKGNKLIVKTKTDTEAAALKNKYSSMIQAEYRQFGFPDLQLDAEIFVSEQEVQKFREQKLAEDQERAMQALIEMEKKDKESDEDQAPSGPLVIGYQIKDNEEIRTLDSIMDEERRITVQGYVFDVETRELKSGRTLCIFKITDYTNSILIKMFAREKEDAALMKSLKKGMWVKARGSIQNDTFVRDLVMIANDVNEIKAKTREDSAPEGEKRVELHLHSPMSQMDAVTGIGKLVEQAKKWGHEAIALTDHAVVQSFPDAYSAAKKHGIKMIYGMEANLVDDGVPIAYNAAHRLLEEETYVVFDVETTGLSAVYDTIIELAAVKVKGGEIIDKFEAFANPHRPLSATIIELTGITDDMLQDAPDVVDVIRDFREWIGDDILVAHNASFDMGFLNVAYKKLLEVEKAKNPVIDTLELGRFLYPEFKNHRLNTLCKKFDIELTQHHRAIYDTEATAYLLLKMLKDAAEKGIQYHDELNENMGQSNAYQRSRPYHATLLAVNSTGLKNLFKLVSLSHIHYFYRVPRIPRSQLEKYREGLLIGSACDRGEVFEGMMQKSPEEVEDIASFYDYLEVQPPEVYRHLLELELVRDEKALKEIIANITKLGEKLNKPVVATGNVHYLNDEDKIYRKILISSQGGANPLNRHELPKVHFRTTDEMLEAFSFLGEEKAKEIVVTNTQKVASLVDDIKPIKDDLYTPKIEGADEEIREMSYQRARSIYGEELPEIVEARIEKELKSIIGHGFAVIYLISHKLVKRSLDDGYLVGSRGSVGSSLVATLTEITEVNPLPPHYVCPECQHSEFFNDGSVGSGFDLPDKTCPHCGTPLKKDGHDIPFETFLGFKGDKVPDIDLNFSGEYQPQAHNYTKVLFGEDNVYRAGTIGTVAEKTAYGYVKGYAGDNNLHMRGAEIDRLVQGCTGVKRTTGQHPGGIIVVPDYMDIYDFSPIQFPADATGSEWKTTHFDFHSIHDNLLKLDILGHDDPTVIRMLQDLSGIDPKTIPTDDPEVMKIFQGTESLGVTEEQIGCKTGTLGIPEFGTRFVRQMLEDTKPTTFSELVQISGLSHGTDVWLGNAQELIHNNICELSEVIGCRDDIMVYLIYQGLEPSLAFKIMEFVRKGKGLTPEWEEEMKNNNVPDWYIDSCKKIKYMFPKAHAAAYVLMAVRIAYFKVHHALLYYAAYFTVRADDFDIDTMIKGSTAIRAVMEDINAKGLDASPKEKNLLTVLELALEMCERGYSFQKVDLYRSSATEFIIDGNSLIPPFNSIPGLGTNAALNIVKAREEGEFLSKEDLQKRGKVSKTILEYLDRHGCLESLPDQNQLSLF

CO[C@@]1(NC(=O)CSCC#N)C(=O)N2C(C(=O)O)=C(CSc3nnnn3C)CS[C@@H]21
inactive: [1]

CC(C)N(CCC(C(N)=O)(c1ccccc1)c1ccccn1)C(C)C (centres undefined)
inactive: all assays above

CN1C(=O)CCS(=O)(=O)C1c1ccc(Cl)cc1 (centres undefined)
inactive: all assays above

O=c1[nH]oc2c1CCNC2
not listed: [3] | [7]
inactive: all other assays above

NCCc1ccc(O)cc1
not listed: [3]
inactive: all other assays above

C[C@]12CCC(=O)C=C1CC[C@@H]1[C@@H]2CC[C@]2(C)C(=O)CC[C@@H]12
inactive: [2] | [1] | [7] | [14] | [18]

CCN(CC)CCNC(=O)c1cc(S(C)(=O)=O)ccc1OC
inactive: [1]
